The record followed here is PubChem BioAssay AID1533 (PCMD, 2009).

Out of some 160,000 compounds screened, about 45 (0.03%) were called active. Cut-off read from the data, not from the text of the source: active = inhibition mostly above about 34% (no sharp cut-off); inconclusive = no clear call, values can overlap the other calls; inactive = mostly below about 22%. This excerpt belongs to a sample that is enriched for actives.

The target in this experiment is dTDP-4-dehydrorhamnose reductase (Mycobacterium tuberculosis (strain ATCC 25618 / H37Rv)) + dTDP-4-dehydrorhamnose 3,5-epimerase (Mycobacterium tuberculosis (strain ATCC 25618 / H37Rv)) (UniProt P9WH09+P9WH11). Description: M. tuberculosis RmlC/RmlD coupled enzyme inhibitors, primary screen, biochemical, compound mixtures, 384-well, from 1536-well plates (AID 1533). The settings on record: RmlC+RmlD coupled enzyme assay, percent inhibition, primary screen in compound mixtures, stronger effect = higher value.
dTDP-4-dehydrorhamnose reductase (Mycobacterium tuberculosis (strain ATCC 25618 / H37Rv)) + dTDP-4-dehydrorhamnose 3,5-epimerase (Mycobacterium tuberculosis (strain ATCC 25618 / H37Rv)), sequence (P9WH09 whole entry, looked up): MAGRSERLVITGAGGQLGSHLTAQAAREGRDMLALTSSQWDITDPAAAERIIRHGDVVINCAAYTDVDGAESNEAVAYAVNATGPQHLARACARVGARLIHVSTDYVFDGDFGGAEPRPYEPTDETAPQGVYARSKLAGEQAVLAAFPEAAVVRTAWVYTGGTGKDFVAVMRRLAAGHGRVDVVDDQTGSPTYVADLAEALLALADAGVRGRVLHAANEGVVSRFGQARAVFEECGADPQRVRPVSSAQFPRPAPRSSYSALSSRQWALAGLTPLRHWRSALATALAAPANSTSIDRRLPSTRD
dTDP-4-dehydrorhamnose reductase (Mycobacterium tuberculosis (strain ATCC 25618 / H37Rv)) + dTDP-4-dehydrorhamnose 3,5-epimerase (Mycobacterium tuberculosis (strain ATCC 25618 / H37Rv)), sequence (P9WH11 whole entry, looked up): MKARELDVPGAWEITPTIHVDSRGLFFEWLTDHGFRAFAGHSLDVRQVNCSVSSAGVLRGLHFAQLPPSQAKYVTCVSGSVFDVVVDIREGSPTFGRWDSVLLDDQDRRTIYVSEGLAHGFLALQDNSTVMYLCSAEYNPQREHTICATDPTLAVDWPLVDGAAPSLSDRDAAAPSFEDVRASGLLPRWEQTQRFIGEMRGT

[1] abbreviates: measured here: mean retest inhibition, at 5.5 µM.

By inhibition is commonly meant the relative decrease from the control value, in per cent. Consider `C=CCN(CC=C)C(=O)COC(=O)c1n[nH]c2ccccc12`, for which the inhibition (at 3.6 µM) was 5.16% (inactive). Same read-out and setting: in the case of `CSc1ccccc1NC(=O)CN(C)CC(=O)Nc1cccc(Br)c1` it was 6.55% (inactive). For the molecule `COc1ccc(CNC(=O)COC(=O)/C=C/c2ccc(S(=O)(=O)N3CCOCC3)cc2)cc1`, for the setting “at 3.6 µM”, the inhibition was -2.01% (inactive). Same read-out and setting: for `Cc1c(NC(=O)CN2C(=O)C(=O)N(Cc3ccccc3)C2=O)c(=O)n(-c2ccccc2)n1C` the value was 7.63% (inactive); for `CCCNc1c(N)c(=O)c1=O`, -3% (inactive). Same read-out and setting: for `NC(=O)Cc1ccc2c(c1)[nH]c1ccccc12` the value was -1.93% (inactive); for `O=C1/C(=C/c2cccs2)SC(=S)N1C1CCS(=O)(=O)C1` (configuration not stated), 1.03% (inactive); for `Cn1nc(C(F)(F)F)c(-c2ccc(F)cc2)c1NC(=O)CSCC(=O)O`, 10% (inactive).

On to `O=C(Nc1ccc(-c2ccc3nncn3n2)cc1)C1CCCCC1`, for which, for the setting “at 3.6 µM”, the inhibition is -6.47% (inactive).

On to `CN(C)c1ccc(NC(=O)CSc2n[nH]c(-c3ccco3)n2)cc1`, for which, under “at 3.6 µM”, the inhibition is -3.13% (inactive). Same read-out and setting: in the case of `CCOC(=O)C1CCN(C(=O)Nc2cccc(OC)c2)CC1` it was 1.02% (inactive); in that of `CN(C)CCOc1cccc(Br)c1`, 11.8% (inactive); in that of `COc1ccc(C(C(=O)NC(C)(C)C)N(C(=O)Cn2nnc3ccccc32)c2ccc(C(C)=O)cc2)cc1O` (configuration not stated), 11.7% (inactive). Same read-out and setting: for `S=c1[nH]nc(Nc2ccccc2)s1` the value was -6.55% (inactive); for `Cc1cc(C(=O)Cn2cnc3cc([N+](=O)[O-])ccc3c2=O)c(C)n1CC1CCCO1` (configuration not stated), 5.54% (inactive); for `CCC(O)C1CCN(Cc2cn(-c3ccc(OC)cc3)nc2-c2cccc(F)c2)CC1` (configuration not stated), -7.8% (inactive). In the case of `CC(=O)Nc1ccc(CC#N)cc1`, the inhibition (at 3.6 µM) was -7.92% (inactive). As to `CC(C)N(C(=O)CSc1nc(COc2ccccc2)nc2ccccc12)C(C)C`, the inhibition (at 3.6 µM) is -5.31% (inactive). The same measure, in the same setting: in the case of `CCN(CC)c1ccc(NC(=O)C2CCC(CNc3c(N4CCCC4)c(=O)c3=O)CC2)c(C)c1` (configuration not stated) it was 6.36% (inactive); in that of `C=CCNC(=S)N1CCc2[nH]c3ccccc3c2C1`, -7.26% (inactive); in that of `Cc1c(C)c(C)c2[nH]c(=S)[nH]c2c1C`, 4.61% (inactive). As to `C=CCC1(C#N)C(=S)NC(C)=C(C(=O)OCC)C1c1ccccc1` (configuration not stated), the inhibition (at 3.6 µM) was -2.23% (inactive). Regarding `NC(=O)c1ccc(NC(=O)COC(=O)c2ccc([N+](=O)[O-])cc2)cc1`, the inhibition (at 3.6 µM) was 11.7% (inactive). Same read-out and setting: in the case of `C=CCSc1nnc(NC(=O)c2ccc(NC(C)=O)cc2)s1` it was 2.48% (inactive); in that of `CCC(C)(C)NC(=O)C(c1ccc(O)cc1)N(C(=O)Cn1nnc2ccccc21)c1ccc(NC(C)=O)cc1` (configuration not stated), 4.36% (inactive). The same measure, in the same setting: in the case of `CCOC(=O)c1ccc(S(=O)(=O)N(CCO)Cc2cc3cc(OC)c(OC)cc3[nH]c2=O)cc1` it was -8.54% (inactive); in that of `CCOC(=O)C(CC)/C(C)=N\NC(=O)c1cccc(C)c1` (configuration not stated), 9.71% (inactive); in that of `Cc1nc2ccc(NC(=S)N3CCC(C)CC3)cc2nc1C`, 12.1% (inactive).

In the case of `CCOc1ccc(CCN2C(=O)c3cccnc3C2=O)cc1OCC`, the inhibition (at 3.6 µM) is 3.14% (inactive). With `CCOC(=O)CNc1nc(Cl)nc(Nc2ccccc2)n1`, the inhibition (at 3.6 µM) was 0.72% (inactive). Still for that read-out and setting: in the case of `Cc1ccccc1C(=O)Nc1ccc(N2CCCCCC2)cc1` it was -4.06% (inactive).

For the molecule `N#CC1=C(N)Oc2c(ccc3cccnc23)C1c1ccncc1` (configuration not stated), the inhibition (at 3.6 µM) is 4.04% (inactive). The same measure, in the same setting: in the case of `CC(=O)NC(CC(=O)Nc1nccs1)c1ccccc1` (configuration not stated) it was 3.67% (inactive); in that of `CC1=NNC(=O)C1CC(=O)N/N=C/c1ccncc1` (configuration not stated), 8.8% (inactive); in that of `C=CCN1C(=O)C(O)(CC(=O)c2ccccn2)c2ccccc21` (configuration not stated), -20.3% (inactive). The same measure, in the same setting: for `Oc1oc(-c2ccccc2Br)nc1/C=N/c1ccccn1` the value was 2.05% (inactive). Regarding `O=C(NCc1ccc(F)cc1)C1CCC(CNc2c(N3CCOCC3)c(=O)c2=O)CC1` (configuration not stated), the inhibition was 43.3% (inactive) (at 3.6 µM) and -8.27% under setting [1]. Regarding `COc1ccc2[nH]c(=S)cc(C)c2c1`, the inhibition (at 3.6 µM) was 1.84% (inactive). The same measure, in the same setting: for `CC1=NN(c2ccccc2)C(=O)C1C(=O)c1ccc([N+](=O)[O-])cc1` (configuration not stated) the value was 4.71% (inactive). As to `O=C(C[n+]1ccc2c(c1)nnn2-c1ccccc1)c1ccc(Cl)cc1`, the inhibition (at 3.6 µM) is -3.04% (inactive). On the same count and under the same terms, in the case of `CCN(CC)CCn1cnc2c1c(=O)n(CCOC(=O)c1cc(OC)c(OC)c(OC)c1)c(=O)n2C` it was 3.47% (inactive); in that of `COc1c(N2CCN(C(=S)Nc3ccccc3F)C(C)C2)c(F)cc2c(=O)c(C(=O)O)cn(C3CC3)c12` (configuration not stated), 9.08% (inactive); in that of `Cc1ccc(NC(=O)NC2CCCCC2)cc1S(=O)(=O)N1CCOCC1`, -9.91% (inactive).

For `COC(=O)c1ccccc1N=Nc1c(C)[nH][nH]c1=O`, the inhibition (at 3.6 µM) is -10.6% (inactive). The same measure, in the same setting: for `CC1CC1C(=O)OCC(=O)c1c(N)n(C)c(=O)n(C)c1=O` (configuration not stated) the value was -8.03% (inactive); for `O=C(Cc1ccccc1Cl)N1CCN(c2ccccn2)CC1`, -5.39% (inactive). Consider `Cc1c(Cc2ccccc2)c(=O)oc2cc(OCC(N)=O)ccc12`, for which the inhibition (at 3.6 µM) is -14.1% (inactive).

In the case of `Clc1ccc2nc(-c3ccccc3)nc(C(Cl)Cl)c2c1`, for the setting “at 3.6 µM”, the inhibition was 0.32% (inactive). Same read-out and setting: for `CCC/C(C)=N\Nc1nc2c(c(=O)n(C)c(=O)n2C)n1C` the value was -3.15% (inactive).

As for `O=C(CCS(=O)(=O)c1ccccc1Cl)Nc1ccc(S(=O)(=O)Nc2ncccn2)cc1`, where the note is “at 3.6 µM”, the inhibition is 10% (inactive). As for `CC(C)(C)NC(=O)/C(=C/c1cccnc1)NC(=O)c1ccco1`, the inhibition (at 3.6 µM) was -0.65% (inactive).

Turning to `COc1ccccc1Cn1c(CO)nc2ccccc21`, the inhibition (at 3.6 µM) is 17.8% (inactive). On the same count and under the same terms, in the case of `CCC1CCCCN1C(=O)CSc1nc2c(c(=O)n(C)c(=O)n2C)n1C` (configuration not stated) it was -9.61% (inactive); in that of `OCC1(Cc2ccccc2C(F)(F)F)CCN(Cc2ccncc2)CC1`, 9.49% (inactive). Consider `CC(C)=C(NC(=O)c1ccccc1)C(=O)N/N=C(\C)c1ccccc1O`, for which the inhibition runs as follows: (at 3.6 µM) 51.8% (active); under setting [1], 31.3%. For the molecule `C/C(=N/NC(=O)CC(=O)N/N=C(\C)c1ccc([N+](=O)[O-])cc1)c1ccc([N+](=O)[O-])cc1`, the inhibition (at 3.6 µM) was 11.2% (inactive). On the same count and under the same terms, in the case of `CN(c1ccc(OCC(=O)NC2=NCCS2)cc1)S(=O)(=O)c1ccc(F)cc1` it was 9.17% (inactive); in that of `CC(=O)Nc1ccc(NC(=O)CSc2nnc(COc3ccccc3C)n2CC2CCCO2)cc1` (configuration not stated), 7.46% (inactive). The same measure, in the same setting: for `O=[N+]([O-])c1ccc(N=Cc2c(O)ccc3ccccc23)cc1` the value was -17.6% (inactive). Turning to `CCN1C(=O)/C(=c2\s/c(=C3\Sc4ccccc4N3C)c(=O)n2C)N(C)C1=S`, for the setting “at 3.6 µM”, the inhibition was -7.72% (inactive). Still for that read-out and setting: for `CC1C(=O)NC(=O)C1c1ccccc1` (configuration not stated) the value was 11.3% (inactive); for `COc1ccc(/C=C/c2nnc(NC(=O)C(C)C)s2)cc1`, 2.36% (inactive); for `Cc1ccccc1Nc1nc(N)nc(CSc2nnc3ccccn23)n1`, 4.62% (inactive). In the case of `O=C(CCCl)Nc1ccc(S(=O)(=O)NCc2ccco2)cc1`, for the setting “at 3.6 µM”, the inhibition is 4.49% (inactive). Turning to `Cc1nc2cccnc2nc1C`, the inhibition (at 3.6 µM) was -6.92% (inactive). Still for that read-out and setting: in the case of `COc1ccc(CNC(=O)C(Cc2ccccc2)n2cccc2)cc1` (configuration not stated) it was 6.07% (inactive); in that of `CC(C)c1c(O)nc(SCCOc2ccc(Cl)cc2)[nH]c1=O`, 7.19% (inactive).

As for `CC(NC(=S)Nc1ccccc1)C(c1cccs1)N1CCOCC1` (configuration not stated), the inhibition (at 3.6 µM) was 3.55% (inactive). The same measure, in the same setting: in the case of `OCC(O)CN(c1ccccc1)c1ccccc1` (configuration not stated) it was 15.9% (inactive); in that of `CC(C)c1nc(SCC(=O)NC(=O)NC(C)(C)C)n[nH]1`, -8.54% (inactive). On the same count and under the same terms, in the case of `CCC(C)NC(=O)C1c2ccccc2Oc2ccccc21` (configuration not stated) it was 10.6% (inactive). Take `CC1Cc2ccccc2N1C1=CC(=O)CC(C)(C)C1` (configuration not stated): the inhibition (at 3.6 µM) is 10.6% (inactive). The same measure, in the same setting: for `COc1ccc(/C=N/NS(=O)(=O)c2ccc(NC(C)=O)cc2)cc1` the value was 10.1% (inactive); for `O=C(NCc1cccnc1)C(=O)Nc1nc(-c2ccccc2)cs1`, -5.87% (inactive). On the same count and under the same terms, for `Cc1ccc(NC(=O)c2ccc(S(=O)(=O)NCC3CCCO3)cc2)cc1C` (configuration not stated) the value was 0.36% (inactive); for `O=[N+]([O-])/C(N=Nc1ccccc1)=N\Nc1ccccc1`, -9.57% (inactive). On to `Cc1nc2nc(SCC(=O)c3ccccc3)[nH]c2cc1Br`, for which the inhibition (at 3.6 µM) was 4.73% (inactive). Same read-out and setting: for `COc1ccc(C2=NN(C(=O)CCC(=O)O)C(c3cccs3)C2)cc1OC` (configuration not stated) the value was -7.36% (inactive); for `COc1cccc(C(=O)n2ccc(-c3cccs3)n2)c1`, 2.94% (inactive); for `CCN(CC)S(=O)(=O)c1ccc(NC(=O)c2cccnc2Cl)c(NC(=O)c2cccnc2Cl)c1`, 9.89% (inactive).

Take `Cc1ccc(/C=C/C(=O)O)cc1S(=O)(=O)N1CCC(Cc2ccccc2)CC1`: where the note is “at 3.6 µM”, the inhibition was -14% (inactive). Turning to `Cc1ccc(CSc2nc3[nH]ncc3c(=O)[nH]2)cc1`, the inhibition (at 3.6 µM) is 65.1% (inactive) and the inhibition under setting [1] amounted to 4.96%. Consider `CN1CCN(C2=NCCO2)CC1`, for which, for the setting “at 3.6 µM”, the inhibition was -5.76% (inactive). For the molecule `Cn1cc(S(=O)(=O)NC(c2ccccc2)c2ccccc2)c(=O)n(C)c1=O`, the inhibition (at 3.6 µM) is -1% (inactive). On to `Cc1c(-c2cccc(Cl)c2)nc2ccccc2c1C(=O)OCC(=O)N(C)C1CCS(=O)(=O)C1` (configuration not stated), for which, under “at 3.6 µM”, the inhibition is 5.87% (inactive).

As to `COc1ccc(CCNC(=O)C(=O)Nc2ccc3nc4n(c(=O)c3c2)CCCCC4)cc1OC`, the inhibition (at 3.6 µM) is -7.43% (inactive). In the case of `CN(c1ccccc1)S(=O)(=O)c1cc(C(=O)OCC(=O)N2CCN(C(=O)c3ccco3)CC2)ccc1Cl`, the inhibition (at 3.6 µM) is 3.76% (inactive).

As for `O=S(=O)(NCCc1csc(-c2ccccc2)n1)c1cccnc1`, for the setting “at 3.6 µM”, the inhibition was 4.16% (inactive). On to `CN(C)c1ccc(/C=C/C(=O)c2ccc(O)cc2)cc1[N+](=O)[O-]`, for which the inhibition runs as follows: (at 3.6 µM) 44.3% (inactive); under setting [1], 5.01%.

On to `COc1ccc([N+](=O)[O-])cc1N(CC(O)CN(CC(C)C)CC(C)C)S(=O)(=O)c1ccc(C)cc1` (configuration not stated), for which the inhibition (at 3.6 µM) is 2.56% (inactive). For the molecule `COc1ccc2[nH]c(C(=O)Nc3ccccc3Cl)cc2c1`, the inhibition (at 3.6 µM) was -0.28% (inactive). Turning to `Cc1ccc(S(=O)(=O)N(C)CC(=O)OCC(=O)Nc2ccccc2)cc1`, where the note is “at 3.6 µM”, the inhibition was 13.5% (inactive). Still for that read-out and setting: for `CCCCSc1nnc2c(n1)OC=Nc1ccccc1-2` the value was 11.2% (inactive); for `O=C1[C@@H]2C(c3cccnc3)=NO[C@@H]2C(=O)N1c1ccc(Cl)cc1Cl`, 13.9% (inactive); for `O=C(O)C(NS(=O)(=O)c1cccc2nsnc12)c1ccccc1` (configuration not stated), -10.9% (inactive). For `Cc1ccc(-c2nn(-c3cccc(F)c3)cc2CNCCc2ccncc2)o1`, the inhibition (at 3.6 µM) was -11.7% (inactive). Consider `O=C(COc1cc(Cl)c(Cl)cc1Cl)NCCc1ccccn1`, for which the inhibition (at 3.6 µM) was 6.74% (inactive). Consider `O=[N+]([O-])/C=C1\CCCCCN1`, for which the inhibition (at 3.6 µM) is -6.23% (inactive).
